{
  "source": "PubChem BioAssay AID488815",
  "about": "(Broad Institute, 2010)",
  "note": "Entries with a potency or affinity are not part of this list. Results filed as inconclusive are left out. The source made the active and inactive calls. How the calls were made is not given here.",
  "data": [
    {"target": "CAAX prenyl protease 1 (Saccharomyces cerevisiae (strain ATCC 204508 / S288c)) (UniProt P47154)", "sequence (P47154 whole entry, looked up)": "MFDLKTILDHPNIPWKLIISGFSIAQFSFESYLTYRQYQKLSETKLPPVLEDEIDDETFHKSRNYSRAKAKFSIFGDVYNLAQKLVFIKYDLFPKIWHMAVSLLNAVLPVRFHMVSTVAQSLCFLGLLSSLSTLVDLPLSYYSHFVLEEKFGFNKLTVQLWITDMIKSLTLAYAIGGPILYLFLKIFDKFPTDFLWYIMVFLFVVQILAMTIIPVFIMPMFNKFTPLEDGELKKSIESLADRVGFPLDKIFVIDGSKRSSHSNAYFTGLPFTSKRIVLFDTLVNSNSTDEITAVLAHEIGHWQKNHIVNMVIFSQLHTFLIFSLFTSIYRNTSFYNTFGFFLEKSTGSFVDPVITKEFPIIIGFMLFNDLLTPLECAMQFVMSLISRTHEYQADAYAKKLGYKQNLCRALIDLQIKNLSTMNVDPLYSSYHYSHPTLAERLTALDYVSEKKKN", "test": "Ste24 protease inhibitors, dose response, biochemical, S. cerevisiae, plate reader, cherry-pick (AID 488815)", "details": "yeast Ste24 protease activity; series mostly up to 10 µM", "values": [
      {"smiles": "O=C(Nc1ccc(N2CCOCC2)c(Cl)c1)c1cc2ccccc2o1", "outcome": "inactive"},
      {"smiles": "CC(=O)Nc1ccc(Cl)cc1C1COC(=O)C1=N", "note": "(stereo not given)", "outcome": "inactive"},
      {"smiles": "COc1ccccc1-n1c(-c2ccccc2)c[nH]c1=S", "outcome": "inactive"},
      {"smiles": "Cc1cc(-c2ccccc2)n2nc(C)c(C#N)c2n1", "outcome": "inactive"},
      {"smiles": "CCn1cc(/C=C(\\NC(=O)c2ccccc2)C(=O)N2CCOCC2)c2ccccc21", "outcome": "inactive"},
      {"smiles": "O=C(CN(C1CCCCC1)C1CCCCC1)N1CCc2ccccc2C1", "outcome": "inactive"},
      {"smiles": "N/C(Cc1ccc([N+](=O)[O-])cc1)=N\\OC(=O)c1ccc2ccccc2c1", "outcome": "inactive"},
      {"smiles": "COC(C/C=C/[C@@H](O)[C@H](C)OCc1ccccc1)OC", "outcome": "inactive"},
      {"smiles": "COc1ccc(/C=N/NC(=O)c2ccc(Cl)cc2)cc1COC(C)=O", "outcome": "inactive"},
      {"smiles": "Cc1ccc(C2(COC(=O)C(C)C)CO2)c(OC(=O)C(C)C)c1", "note": "(stereo not given)", "outcome": "inactive"},
      {"smiles": "COc1ccc(CN2CCN(C(c3ccc(F)cc3)c3ccc(F)cc3)CC2)c(OC)c1OC", "outcome": "inactive"},
      {"smiles": "C/C(CC(=O)NCc1ccco1)=N\\NC(=O)c1ccc([N+](=O)[O-])cc1Cl", "outcome": "inactive"},
      {"smiles": "CCCOc1ccccc1C(=O)NCCCC(=O)O", "outcome": "inactive"},
      {"smiles": "CCOC(=O)c1c(NC(=O)c2cccc(N3C(=O)CCC3=O)c2)sc(C)c1C", "outcome": "inactive"},
      {"smiles": "Cc1cccc2sc(N(CCN(C)C)C(=O)c3ccc4ccccc4c3)nc12", "outcome": "inactive"},
      {"smiles": "CN(C(=O)c1ccc2c(c1)SC1=NS(=O)(=O)CCN12)C(c1ccccc1)c1ccccc1", "outcome": "inactive"},
      {"smiles": "O=C(Nc1ccc(F)cc1)Oc1ccccc1N1CCOCC1", "outcome": "inactive"},
      {"smiles": "COc1ccc(S(=O)(=O)NCC2CCCO2)cc1NC(=O)c1ccccc1F", "note": "(stereo not given)", "outcome": "inactive"},
      {"smiles": "COc1ccc(C)cc1NC(=O)CN1C(=O)COc2ccc(S(=O)(=O)N3CCOCC3)cc21", "outcome": "inactive"},
      {"smiles": "CC(=O)N(C)c1ccc(NC(=O)/C=C/c2ccccc2Cl)cc1", "outcome": "inactive"},
      {"smiles": "Nc1nonc1-n1nnc(C(=O)N/N=C/c2ccoc2)c1CSc1ccccc1", "outcome": "inactive"},
      {"smiles": "Cc1ccc(S(=O)(=O)CC(=O)N2CCN(c3ccccc3F)CC2)cc1", "outcome": "inactive"},
      {"smiles": "CCN(C(=O)COC(=O)c1cc(-c2cccs2)nc2ccccc12)C1CCS(=O)(=O)C1", "note": "(stereo not given)", "outcome": "inactive"},
      {"smiles": "COc1cccc2sc3ccc(C#CC4(O)CCCCC4)cc3c(=O)c12", "outcome": "inactive"},
      {"smiles": "CC(/C=N\\NC(=O)CN1CCN(S(=O)(=O)c2ccc(C)cc2)CC1)=C\\c1ccccc1", "outcome": "inactive"},
      {"smiles": "CCOC(=O)c1ccc(NC(=O)N2CCN(Cc3ccccc3)CC2)cc1", "outcome": "inactive"},
      {"smiles": "CC(C)NCC(O)COCCOc1ccc(Br)cc1", "note": "(stereo not given)", "outcome": "inactive"},
      {"smiles": "CN1CCN(Cc2c(C(=O)N/N=C/c3cccc(Br)c3)nnn2-c2nonc2N)CC1", "outcome": "inactive"},
      {"smiles": "CCSCCOC(=O)C1=C(C)NC(=O)NC1c1ccccc1", "note": "(stereo not given)", "outcome": "inactive"},
      {"smiles": "CCCCOc1ccc(Cc2c(COCC)[nH]c(=S)[nH]c2=O)cc1", "outcome": "inactive"},
      {"smiles": "N#Cc1c(OCC(=O)c2ccccc2)nc2c(c1-c1ccco1)CCc1ccccc1-2", "outcome": "inactive"},
      {"smiles": "CCn1cc(/C=C(\\NC(=O)c2ccccc2F)C(=O)N2CCOCC2)c2ccccc21", "outcome": "inactive"},
      {"smiles": "CN(C)CCN(C(=O)c1ccc2ccccc2c1)c1nc2ccc(F)cc2s1", "outcome": "inactive"},
      {"smiles": "Cc1ccc(C(=O)N2N=C(c3ccccc3O)CC2c2ccccc2)cc1", "note": "(stereo not given)", "outcome": "inactive"},
      {"smiles": "CC1(c2ccc(OCC#N)cc2)C=C(c2ccc(OCC#N)cc2)n2nc(C(F)(F)F)nc2N1", "note": "(stereo not given)", "outcome": "inactive"},
      {"smiles": "O=C(COC(=O)c1ccccc1Cc1ccccc1)NC1CCS(=O)(=O)C1", "note": "(stereo not given)", "outcome": "inactive"},
      {"smiles": "CCN1CCN(c2ccc(NC(=O)c3cccc(OCc4ccccc4)c3)cc2)CC1", "outcome": "inactive"},
      {"smiles": "O=C(CCNS(=O)(=O)c1ccc2[nH]c(=O)oc2c1)NCc1ccccc1", "outcome": "inactive"},
      {"smiles": "Cc1ccc(NC(=O)CCc2ccc(S(=O)(=O)NC3CCCCC3)cc2)cc1", "outcome": "inactive"},
      {"smiles": "CN(C)CC(C)(C)CNC(=S)NCc1ccc2c(c1)OCO2", "outcome": "inactive"}
    ]}
  ]
}
